Activity calls are given as the source filed them. Where a call stands in place of a potency, no number is given. Calls come from the whole dose curve; as a rule, active = well fitted cell-killing curve with a large enough effect; inconclusive = small, poorly fitted or top-dose-only effect, or effect the other way; inactive = flat fitted curve, though single readings scatter.
Potency is the fitted concentration of half-maximal effect.

A short description of the assay: MultiTox-Fluor Cytotoxicity Assay - LYMP1-003 - Dead Cells (AID 961). Note: nearly all actives have a fitted effect of over 70% in size. The settings on record: LYMP1-003 lymphoblastoid cells, dead-cell protease fluorescence; series mostly up to 92.2 µM. From the text: NIH Chemical Genomics Center [NCGC]
NIH Molecular Libraries Screening Centers Network [MLSCN]
National Institutes of Environmental Health Sciences [NIEHS]
National Toxicology Program [NTP]
We have developed a 1536-well cell-based assay for quantitative high throughput screening (qHTS) against a number of cell lines to determine in vitro cytotoxicity of small molecules. This particular assay uses a human lymphoblastoid cell line (LYMP1-003) purchased from Coriell Institute.
NCGC Assay Protocol Summary:
The MultiTox-Fluor Cytotoxicity Assay (Promega) is a homogeneous method to simultaneously measure the relative number of live and dead cells in culture by detecting changes in cell membrane integrity. There are two fluorogenic peptide substrates in the assay reagent. Viable cells are determined when the cell-permeant substrate (GF-AFC) enters the cell and is cleaved by protease from live cells resulting in liberated fluorophore. This live-cell protease activity restricted to viable cells is proportional to cell number. The dead cells are determined by using fluorogenic cell-impermeant peptide substrate (bis-AAF-R110) which cleaved by dead cell proteases leaking from damaged cell membrane.
Using the MultiTox-Fluor Cytotoxicity Assay, the relative number of dead cells was measured in the lymphoblastoid cell line with complete culture medium following compound treatment for 16 hours. The assay was performed in opaque black Kalypsys 1536-well plates. In the screen, tetraoctylammonium bromide was used as positive control. Library compounds were measured for their ability to cause acute toxicity in the cell line, as reflected by an increase in dead cell protease activity, in a concentration-dependent manner. Data were normalized to the controls for basal activity (DMSO only) and 100% stimulation (15 uM tetraoctylammonium bromide). AC50 values were determined from concentration-response data modeled with the standard Hill equation.
qHTS protocol for MultiTox-Fluor Cytotoxicity assay
[Step] [Parameter] [Value] [Description]
1. Reagent; 5 uL; 2500 lymphoblastoid cells/well
2. Time; 5 hr; 37 C incubation
4. Controls; 23 nL; Tetraoctylammonium bromide 6.4pM to 92 uM
5. Time; 16 hr; 37 C incubation
6. Reagent; 5 uL; MuliTox-Fluor Assay reagent
7. Time; 60 min; Room Temperature
8. Detection; dead-cell fluorescence (Ex/Em=485/520); EnVision plate reader
Keywords: cytotoxicity, lymphoblastoid cell line, fluorescence, NTPHTS, NTPHTS_NCGC, NIEHS, EPA, DSSTox, MLSMR, MLSCN, NIH Roadmap, qHTS, NCGC
Take `Cc1cc(O)ccc1Cl`: the Potency entry is “inactive”.

`CCOCCOC(C)=O`: the Potency result is “inactive”.

`COc1ccc(C(c2ccc(OC)cc2)C(Cl)(Cl)Cl)cc1`: the Potency result is “inactive”.

In the case of `CCCCCCCCc1ccc(O)cc1`, the Potency result was “inactive”.

Regarding `CN(C)NC(=O)CCC(=O)O`, the Potency entry was “inactive”.

`C=CC(=O)NCNC(=O)C=C`: the Potency result was “inactive”.

As to `CCCCC(CC)COC(=O)c1ccccc1C(=O)OCC(CC)CCCC` (stereo unspecified), the Potency entry was “inactive”.

On to `O=C(O)C(Cl)Cl`, for which the Potency result was “inactive”.

`CCCCOC(=O)c1ccccc1C(=O)OCc1ccccc1`: the Potency entry was “inactive”.

On to `O=S(=O)(c1ccc(Cl)cc1)c1ccc(Cl)cc1`, for which the Potency result is “inactive”.

Consider `COC(C)(C)CCCC(C)C/C=C/C(C)=C/C(=O)OC(C)C` (stereo unspecified), for which the Potency result was “inactive”.

Take `Nc1ccc(Sc2ccc(N)cc2)cc1`: the Potency entry was “inactive”.

`O=C(O)COc1ccccc1`: the Potency result is “inactive”.

Regarding `CN(C)[C@@H]1C(=O)C(C(N)=O)=C(O)[C@@]2(O)C(=O)C3=C(O)c4c(O)cccc4[C@@](C)(O)[C@H]3[C@H](O)[C@@H]12`, the Potency result was “inactive”.

Turning to `CC(C)(O)C(=O)Nc1ccc([N+](=O)[O-])c(C(F)(F)F)c1`, the Potency result was “inactive”.

As for `Nc1ccc(Cl)cc1`, the Potency entry is “inactive”.

On to `O=[N+]([O-])c1c(Cl)c(Cl)cc(Cl)c1Cl`, for which the Potency result is “inactive”.

As to `CCOP(=O)(NC(C)C)Oc1ccc(SC)c(C)c1` (stereo unspecified), the Potency result is “inactive”.

Regarding `OCCCBr`, the Potency result was “inactive”.

As for `Nc1ccc(Cl)cc1N`, the Potency result is “inactive”.

Take `c1cc2ccc3cccc4ccc(c1)c2c34`: the Potency result was “inactive”.

For `Nc1ccc([N+](=O)[O-])cc1`, the Potency entry is “inactive”.

Take `CC(=O)[O][Hg][c]1ccccc1`: the Potency is 2.51 µM (active).

`O=[N+]([O-])c1cc([N+](=O)[O-])c2ccccc2c1`: the Potency result is “inactive”.

As for `O=[N+]([O-])c1c2ccccc2cc2ccccc12`, the Potency result was “inactive”.

Consider `C1CCC(NC2CCCCC2)CC1`, for which the Potency entry was “inactive”.

Values taken from PubChem BioAssay (NCATS).
